SMILES strings stand for the structures. Structures can show the parent of a compound that is named as a salt.

The results in this text go back to the supplement of paper PMC12494721.

The test system of the assay is Klebsiella aerogenes DSM 30053. Nature of the assay: fold change of Histamine concentration vs plate DMSO controls (fold change (ratio)); higher = more amine produced, active = hit call of the paper (significant change in both replicates, either direction). The note with it: incubation time: 27 h, anaerobic, 37 °C. In outline:
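In 80 µL wells, cultures of four gut bacterial strains in mGAM started at OD 0.1 before a 1:1 dilution and grew anaerobically at 37 °C for 27 h. Compounds were added to 20 µM final, except sweeteners at 50 µM final. After extraction of whole cultures with cold acetonitrile/methanol plus 0.1% formic acid and centrifugation, amines were measured by LC–triple-quadrupole MS in dynamic MRM mode against external calibration curves, with within-batch drift correction. Values give fold change over DMSO controls on the same plate, averaged across 2 biological replicates.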
Consider `O=C(OCCOCCO)c1ccccc1Nc1cccc(C(F)(F)F)c1` [Etofenamate] (20 µM), for which the “fold change of Histamine concentration” value was 0.902 (inactive). For `CCCCOc1ccc(CC(=O)NO)cc1` [Bufexamac] (20 µM) the value was 1.25 (inactive); for `Cc1scc2c1N(C(=O)CN1CCN(C)CC1)c1ccccc1NC2=O` [Telenzepine dihydrochloride] (20 µM), 0.927 (inactive). In the case of `OC[C@H]1O[C@H](O[C@H]2O[C@H](CO)[C@@H](O)[C@H](O)[C@H]2O)[C@H](O)[C@@H](O)[C@@H]1O` [Trehalose] (50 µM) it was 0.94 (inactive). Turning to `NCCCC(O)(P(=O)(O)O)P(=O)(O)O` [Alendronate sodium] (20 µM), the “fold change of Histamine concentration” value was 0.858 (inactive). In the case of `CC(=O)Nc1ccc(CC(=O)O)cc1` [Actarit] (20 µM) it was 1.02 (inactive); in that of `CCCCc1cc2ccccc2c(OCCN(C)C)n1` [Dimethisoquin hydrochloride] (20 µM), 0.872 (inactive); in that of `CC[C@H]1OC(=O)C[C@@H](O)[C@H](C)[C@@H](O[C@@H]2O[C@H](C)[C@@H](O[C@H]3C[C@@](C)(O)[C@@H](O)[C@H](C)O3)[C@H](N(C)C)[C@H]2O)[C@@H](CC=O)C[C@@H](C)C(=O)/C=C/C(C)=C/[C@@H]1CO[C@@H]1O[C@H](C)[C@@H](O)[C@@H](OC)[C@H]1OC` [Tylosin] (20 µM), 0.792 (inactive). In the case of `CN(C)CCC=C1c2ccccc2C=Cc2ccccc21` [Cyclobenzaprine hydrochloride] (20 µM) it was 1.06 (inactive). In the case of `CC(=C(CCO)SSCC1CCCO1)N(C=O)Cc1cnc(C)nc1N` (stereo in doubt) [Fursultiamine hydrochloride] (20 µM) it was 1.04 (inactive); in that of `CCOC(=O)O[C@]1(C(=O)OCCl)CC[C@H]2[C@@H]3CCC4=CC(=O)C=C[C@]4(C)[C@H]3[C@@H](O)C[C@@]21C` [Loteprednol etabonate] (20 µM), 0.899 (inactive).

For the molecule `N[C@@H](CSCCCO)C(=O)O` [Fudosteine] (20 µM), the “fold change of Histamine concentration” value was 0.977 (inactive). With `CC1=C(C)C(=O)C(C(CCCCCC(=O)O)c2ccccc2)=C(C)C1=O` (centres undefined) [Seratrodast] (20 µM), the “fold change of Histamine concentration” value is 1 (inactive). `C[C@]12C=CC(=O)C=C1CC[C@@H]1[C@@H]2C(=O)C[C@@]2(C)[C@H]1CC[C@]2(O)C(=O)CO` [Prednisone] (20 µM): the “fold change of Histamine concentration” value was 0.861 (inactive).
